# From PubChem
# GLP1R inv ag = inverse agonists of human GLP-1 receptor. P43220. HEK293 GLP-1R CRE-luciferase, luminescence, 24 h; GLP-1R form is constitutively active. Potency, µM (highest dose often 38.3 µM), for the others: top-dose activity change, negative = inhibition, hits mostly inhibitors. 410,000 compounds, 1.6% hits. AID 624417; note: % is set by controls: 0 for no effect and ±100 for the full control effect; nearly all actives have a fitted effect of over 55% in size
#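 GLP-1R inverse agonism mode: basal reporter luminescence in engineered HEK293 cells measured after one day of compound exposure at 37 deg C, with a 12 min room-temperature detection step.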
# GLP-1R agonist = activates the human GLP-1 receptor; 380,000 compounds, 0.007% hits; P43220; AID 624172; Potency, µM (titrated, usually from 45.6 µM), without a hit: at the highest dose activation, usual class: activators; HEK293 GLP-1R CRE-luciferase, luminescence, 4-6 h; cells express a hypersensitive GLP-1R form; note: % of control where 0% means no effect
# VP16 counter = counter-screen for ROR gamma inhibitors: Gal4-VP16 reporter | 310,000 compounds, 3.5% hits | Drosophila S2 Gal4-VP16 UAS-luciferase, luminescence, 20 h | AID 2546 | Potency, µM (top dose mostly 53.6 µM), for inactives: at the highest dose activity, negative = inhibition, usual class: inhibitors;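 note: Gal4-VP16 expression switched on by copper sulfate through the metallothionein promoter; % is set by controls: 0 for no effect and ±100 for the full control effect; nearly all actives have a fitted effect of over 50% in size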
# HEK293 tox = cytotoxicity counter-screen for GLP-1 receptor inverse agonists; HEK293 cAMP-luciferase reporter cells, luminescence, 24 h; Potency, µM (titrated, usually from 38.3 µM), inactives show top-dose activity change, negative = inhibition, usual class: inhibitors; 410,000 compounds, 0.13% hits; AID 624418;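 note: loss of luciferase light is scored as toxicity; % is set by controls: 0 for no effect and ±100 for the full control effect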
#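 1536-well qHTS counterscreen of the MLSMR; 200 cells/uL, 12 h pre-incubation, 23 nL cpd, 24 h at 37 deg C 5% CO2, luciferase detection reagent, 12 min RT, luminescence. Inhibition = undesired.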
# RORg inh = inhibitors of mouse ROR gamma transcriptional activity; Potency, µM (top dose mostly 53.6 µM), for the others: top-dose activity change, negative = inhibition, actives largely listed as inhibitors; Drosophila S2 Gal4-RORgamma UAS-luciferase reporter, 20 h; 310,000 compounds, 5.4% hits; P51450; note: % is set by controls: 0 for no effect and ±100 for the full control effect; nearly all actives have a fitted effect of over 60% in size
# Target sequence (P51450 whole entry, looked up, the tested form may be a part): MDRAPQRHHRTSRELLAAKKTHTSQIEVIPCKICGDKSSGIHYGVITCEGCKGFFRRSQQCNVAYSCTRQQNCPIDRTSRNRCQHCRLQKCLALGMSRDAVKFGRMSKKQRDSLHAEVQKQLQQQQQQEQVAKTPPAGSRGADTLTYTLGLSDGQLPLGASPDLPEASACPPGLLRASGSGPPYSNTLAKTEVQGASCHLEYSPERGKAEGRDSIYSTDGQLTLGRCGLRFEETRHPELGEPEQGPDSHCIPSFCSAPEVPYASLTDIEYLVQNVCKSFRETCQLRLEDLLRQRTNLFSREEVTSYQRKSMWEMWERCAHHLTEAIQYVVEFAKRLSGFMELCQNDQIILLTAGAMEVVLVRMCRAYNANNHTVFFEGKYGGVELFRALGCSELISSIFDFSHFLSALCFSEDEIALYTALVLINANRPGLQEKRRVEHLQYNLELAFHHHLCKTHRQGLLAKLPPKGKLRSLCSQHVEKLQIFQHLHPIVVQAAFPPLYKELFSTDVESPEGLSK
#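 Luminescence from a UAS-regulated Photinus luciferase reporter in stably transfected Drosophila Schneider cells is measured; decreased signal marks ROR gamma inhibition. Fusion expression is induced by 700 uM copper sulfate for 20 hr.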
# * marks the source's active call; other numbers are inactive results; ? = inconclusive; . = no result shown; [ ] = another dose, or the depositor's remark. Most compounds without a hit are left out; they make up all but 5.9% or so of the library. Calls come from the whole dose curve; as a rule, active = well fitted curve in the direction sought with a large enough effect; inconclusive = small, poorly fitted or top-dose-only effect, or another doubt; inactive = no such curve, though single readings can be large; an effect the other way counts as inactive or inconclusive. Potency is the fitted concentration of half-maximal effect.
SMILES,GLP1R inv ag,GLP-1R agonist,VP16 counter,HEK293 tox,RORg inh
NC(=S)N=Nc1c(O)n(CCCl)c2ccc(Cl)cc12,?,26%,3.5µM*,1.3µM*,0.79µM*
O=C(/C=C/c1ccc(Cl)cc1Cl)Nc1cccc(S(=O)(=O)NC2=NCCCCC2)c1,10µM*,9%,-12%,-15%,?
S=c1[nH]nc(COc2ccccc2)n1/N=C/c1ccccc1Cl,8%,5%,13µM*,?,6.3µM*
CC1(C)Cc2c(sc3nc(=S)[nH]c(N)c23)CO1,.,.,18µM*,.,?
S=c1[nH]nc(C2CCCCC2)n1/N=C/c1ccccn1,16%,-1%,-10%[10 µM],2%,-13%
Nc1c(CC(=O)O)cccc1C(=O)c1ccccc1,.,-4%,.,.,.
Cc1ccc(S(=O)(=O)N(C)C)cc1NC(=O)c1cncc(Br)c1,?,-3%,2.5µM*,-24%,10µM*
O=C(Nc1cccc(Cl)c1)c1ccccc1,-27%,6%,.,?,.
CN(c1nc2c(c(=O)n(C)c(=O)n2C)n1CC(=O)c1ccccc1)C1CCCCC1,7.9µM*,18%,1%,-25%,23%
COc1cccc(-c2cc(C(=O)NCCc3ccc(C)cc3)[nH]n2)c1,3%,.,.,-9%,.
CCOC(=O)N1CCC(N(CCOC)C(=S)Nc2cccc(SC)c2)CC1,?,-3%,4%[10 µM],-8%,20µM*
O=C1NC2(CCCCC2)Cc2ccccc21,-14%,-1%,5%,2%,21%
CN(CCOc1ccccc1)C(=O)c1ccc2c(c1)OCO2,5%,?,.,?,.
CCCn1ccc2c(OCC(=O)Nc3ccccc3C(=O)OCC)cccc2c1=O,9%,.,.,1%,.
CSc1sc(-c2ccnc(=S)[nH]2)c(-c2ccccc2)c1C#N,1%,10%,7%,13%,-26%
CCc1ccc2oc(-c3cc(N=Cc4cccc(OC)c4O)ccc3O)nc2c1,6%,-15%,?,4%,11µM*
O=S(=O)(c1ccccc1)N1CCC2(CC1)CN(c1ccccn1)C2,.,.,10%,.,-2%
CC(Cc1cccs1)NC(=S)Nc1ccc(Cl)cc1 (centres undefined),?,16%,14µM*,?,7.1µM*
COc1ccccc1/C=C/C(=O)NC(=S)Nc1ccc(S(=O)(=O)N(C)c2ccccc2)cc1,-1%,-18%,5%,-3%,13µM*
COC(=O)[C@@]1(Cc2ccc(F)cc2)[C@H]2c3cc(C(=O)N(C)C)n(Cc4cccc5ccccc45)c3C[C@H]2CN1C(=O)c1ccccc1,.,.,-15%,.,44%
O=C(c1ccc(Cn2c(=O)[nH]c3ccccc3c2=O)cc1)N1CCN(c2ccc(Cl)cc2)CC1,11µM*,2%,-19%,-7%,?
CC(=O)c1ccc(NS(=O)(=O)c2ccc(CC(C)C)cc2)cc1,-3%,9%,10µM*,5%,?
CN1CCCN(C(=O)/C=C/c2ccc(Cl)cc2Cl)CC1,7.9µM*,-7%,-8%,?,-10%
COc1ccccc1NC(=O)c1cc(=O)c2ccc(C)c(C)c2o1,2%,.,.,6%,.
COc1cccc(CNC(=O)C(Cc2ccccc2)NS(=O)(=O)c2ccc3c(c2)oc(=O)n3C)c1 (centres undefined),0%,.,.,-11%,.
SMILES,GLP1R inv ag,GLP-1R agonist,VP16 counter,HEK293 tox,RORg inh
Cn1cc(C(=O)CCl)c2ccccc21,?,0%,7.9µM*,?,11µM*
COc1ccc(NC(=S)NC23CC4CC(CC(C4)C2)C3)cc1OC,?,6%,3.5µM*,?,1.3µM*
C=C1CCN([C@@H](CC(C)C)C(=O)NCc2ccc(Cl)cc2)S(=O)(=O)c2ccccc21,?,12%,.,1%,.
CCOC(=O)c1sc(NC(=S)NC(=O)c2ccc(OC)cc2)nc1C,8%,-4%,5µM*,-4%,6.3µM*
COCCNC(=S)N/N=C(\C)c1ccc2cc(OC)ccc2c1,?,?,1µM*,3.2µM*,1µM*
CCCCCOc1ccccc1CN1C(=O)C(=O)c2cc(C)ccc21,1%,.,.,4%,.
COc1ccc(NC(=O)Nc2nnc(N3CCCCCC3)s2)cc1,-32%,.,.,-8%,.
O=C(NC(=S)Nc1ccccc1)c1cc(-c2ccccc2)nc2ccccc12,?,-15%,4.5µM*,14%,0.28µM*
O=C(CNC(=O)c1ccc(Br)o1)NNC(=O)c1ccccc1,37%,-4%,.,31%,.
CC(C)COc1cccc(C(=O)Nc2ccc(CN3CCOCC3)cc2)c1,8.9µM*,7%,1%,-24%,-3%
CN(C)c1ccc(-c2cc(NCc3cccnc3)ncn2)cc1,.,.,-26%,.,-26%
Cc1ccc(-n2cc[nH]c2=S)cc1C,3%,3%,-92%,-7%,0.05µM*
COc1cccc(CNC(=O)CCCCCn2c(=O)[nH]c3cc(OC)c(OC)cc3c2=O)c1,2%,.,.,15%,.
O=C(CCCN1C(=O)/C(=C\c2cccc(Br)c2)SC1=S)Nc1cccnc1,?,-3%,-5%,?,1%
NC(=O)CC(NC(=O)c1ccccc1)c1ccc(N2CCN(c3ccc(F)cc3)CC2)c([N+](=O)[O-])c1 (centres undefined),?,5%,22µM*,?,13%
CCCCCn1c(CCNC(=O)c2cccc(C)c2)nc2ccccc21,?,-1%,.,-3%,.
O=C(Nc1ccccc1)c1ccc(COc2ccccc2)cc1,8%,-2%,-2%,0%,-1%
CCn1nc(-c2ccccc2)c(-c2ccccc2)c(C(=O)Nc2nc(C)c(C(C)=O)s2)c1=O,4.5µM*,.,.,-13%,.
S=C(NCc1ccccc1)N1CCN(c2cccc(Cl)c2)CC1,?,11%,-27%,12%,?
Cc1ccccc1C1NC(c2ccccc2C)C([N+](=O)[O-])C(C)(C)C1[N+](=O)[O-] (centres undefined),?,7%,-2%,0%,-5%
CCCCc1ccc(NC(=O)Nc2cccnc2)cc1,7.1µM*,-3%,5%,2%,42%
O=C(O)CC/C=C\CC[C@@H]1[C@@H](N2CCCCC2)[C@@H](O)C[C@@H]1OCc1ccc(-c2ccccc2)cc1,.,-5%,-2%,.,11%
O=C(c1ccc(Cn2cc(Br)cn2)o1)N1N=C(C(F)F)CC1(O)C(F)F (centres undefined),-24%,-1%,-18%,-2%,11µM*
